Experimental data reported in PubChem BioAssay (NCI).
Where “and” joins values, the source holds several entries; their conditions need not be identical. Equal values may be shown once. The panel holds about 83,000 compounds, 20% with a hit somewhere; the sample as a whole holds those more often.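 Single-dose data. Exposure time 48 hours. Values below 10 considered active.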 More than one record can exist for a structure, and the calls need not agree. Calls of active or inactive are those of the source.

Key:
Test in all cases: NCI-60 one-dose screen, 48 h (100 = growth as untreated, 0 = no growth, -100 = all killed)
Settings in all cases: 10 µM
NCI-H23 lung = system: NCI-H23 lung
NCI-H226 lung = system: NCI-H226 lung
NCI-H322M lung = system: NCI-H322M lung
HOP-62 NSCLC = system: HOP-62 NSCLC
NCI-H460 lung = system: NCI-H460 lung
HOP-92 NSCLC = system: HOP-92 NSCLC
NCI-H522 lung = system: NCI-H522 lung
A549/ATCC NSCLC = system: A549/ATCC NSCLC
786-0 renal = system: 786-0 renal
COLO 205 colon = system: COLO 205 colon
DU-145 prostate = system: DU-145 prostate
K-562 leukemia = system: K-562 leukemia
MALME-3M melanoma = system: MALME-3M melanoma
MDA-MB-231 breast = system: MDA-MB-231 breast
RXF 393 renal = system: RXF 393 renal
SF-268 CNS = system: SF-268 CNS
SF-295 CNS = system: SF-295 CNS
SF-539 CNS = system: SF-539 CNS
UACC-257 melanoma = system: UACC-257 melanoma
M14 melanoma = system: M14 melanoma

Row | Structure (SMILES) | growth (NCI-H23 lung) | growth (NCI-H226 lung) | growth (NCI-H322M lung) | growth (HOP-62 NSCLC) | growth (NCI-H460 lung) | growth (HOP-92 NSCLC) | growth (NCI-H522 lung) | growth (A549/ATCC NSCLC) | growth (786-0 renal) | growth (COLO 205 colon) | growth (DU-145 prostate) | growth (K-562 leukemia) | growth (MALME-3M melanoma) | growth (MDA-MB-231 breast) | growth (RXF 393 renal) | growth (SF-268 CNS) | growth (SF-295 CNS) | growth (SF-539 CNS) | growth (UACC-257 melanoma) | growth (M14 melanoma)
1 | COc1ccc(C(=O)C(CN(C)C)CN(C)C)cc1 | 96.1% (inactive) | 113% (inactive) | 98% (inactive) | 97.9% (inactive) | 102% (inactive) | 44% (inactive) | -54.1% (active) | 118% (inactive) | 87.8% (inactive) | -75.3% (active) | 56.9% (inactive) | -19.4% (active) | -70.7% (active) | 104% (inactive) | 63.9% (inactive) | 96.5% (inactive) | 102% (inactive) | 96.3% (inactive) | 73.1% (inactive) | 52% (inactive)
2 | O=[N+]([O-])c1cc[n+]([O-])cc1 | 100% (inactive) | 105% (inactive) | 133% (inactive) | 131% (inactive) | 103% (inactive) | 116% (inactive) | 83.1% (inactive) | 101% (inactive) | 106% (inactive) | 117% (inactive) | 120% (inactive) | 117% (inactive) | 101% (inactive) | 95.9% (inactive) | 114% (inactive) | 107% (inactive) | 101% (inactive) | 122% (inactive) | 76.5% (inactive) | 113% (inactive)
3 | CN(C)CCOC1(Cc2ccc(Cl)cc2Cl)CCC(C(C)(C)C)CC1 (stereo not drawn) | 33.4% (inactive) and 36.7% (inactive) | 53% (inactive) and 33.9% (inactive) | 70% (inactive) and 76.3% (inactive) | 39.8% (inactive) and 42.1% (inactive) | -65.8% (active) and -61.2% (active) | 47.9% (inactive) and 43% (inactive) | 9.54% (active) and 48.6% (inactive) | 38.9% (inactive) and 21.1% (inactive) | 51.2% (inactive) and 24.3% (inactive) | -89.2% (active) and -87.9% (active) | 22.7% (inactive) and 7.69% (active) | -37.2% (active) and -48.5% (active) | -48.2% (active) and -65.3% (active) | 7.18% (active) and -26.3% (active) | 30.2% (inactive) and -32.5% (active) | 46.1% (inactive) and 34.9% (inactive) | -44% (active) and -69.9% (active) | 39.7% (inactive) and 46.6% (inactive) | -33.6% (active) and 2.54% (active) | -34.4% (active) and -59.1% (active)
4 | C#CCN(Cc1ccc2nc(N)[nH]c(=O)c2c1)c1ccc(C(=O)NC(CCC(=O)O)C(=O)O)cc1 (stereo not drawn) | 99.2% (inactive) | 80.8% (inactive) | 90.3% (inactive) | 82.3% (inactive) | 80.1% (inactive) | 86.9% (inactive) | 80.2% (inactive) | 95% (inactive) | 12% (inactive) | 67.4% (inactive) | 48.6% (inactive) | 58.9% (inactive) | 86.8% (inactive) |  | 72.9% (inactive) | 70.4% (inactive) | 99.5% (inactive) | 0.195% (active) | 92.1% (inactive) | 44.7% (inactive)
5 | Cc1cc(N(CCOS(C)(=O)=O)CCOS(C)(=O)=O)ccc1C=Nc1ccc(-c2nc(Cc3ccccc3)sc2C)cc1 | 31% (inactive) | 61.6% (inactive) | -18.9% (active) | 36% (inactive) | -38.3% (active) |  | -91.3% (active) | 34.8% (inactive) | 13.8% (inactive) | -71.3% (active) | 11.8% (inactive) | 21.7% (inactive) | 58% (inactive) | 77.2% (inactive) | 45.9% (inactive) | 39.4% (inactive) | 12.6% (inactive) | 15% (inactive) | 6.01% (active) | 25.8% (inactive)
6 | Cc1ccc(Sc2ccccc2N)cc1 | 72.3% (inactive) | 106% (inactive) | 105% (inactive) | 100% (inactive) | 41.3% (inactive) | 101% (inactive) | 71.4% (inactive) | 96% (inactive) | 108% (inactive) | 96.8% (inactive) | 6.34% (active) | 108% (inactive) | 116% (inactive) | 102% (inactive) | 67.4% (inactive) | 98.1% (inactive) | 88.8% (inactive) | 114% (inactive) | 98.5% (inactive) | 99.5% (inactive)
7 | CC1=CC(=C(c2ccc(N)cc2)c2ccc(N)cc2)C=CC1=N | 29.7% (inactive) and 44.7% (inactive) | 17% (inactive) and 51.4% (inactive) | 26.3% (inactive) and 38.5% (inactive) | 31.4% (inactive) and 20.6% (inactive) | 6.34% (active) | 2.19% (active) and 63% (inactive) | -8.93% (active) and 60.9% (inactive) | 14.1% (inactive) and 16.9% (inactive) | 23.5% (inactive) and 42.8% (inactive) | -8.22% (active) and -56.6% (active) | 18.6% (inactive) and 38.3% (inactive) | 21.1% (inactive) and 24.5% (inactive) | 0.759% (active) and 56.2% (inactive) | 6.87% (active) and 21.8% (inactive) | -12.8% (active) and 62.6% (inactive) | 26.1% (inactive) and 29% (inactive) | -7.28% (active) | 8.88% (active) and 16.1% (inactive) | -6.06% (active) and 8.33% (active) | 27.4% (inactive)
8 | C=C1C(=O)OC2CC1C(OC(C)=O)C/C(C)=C/CC/C(C)=C\CCC2(C)O (stereo not drawn) | 11.1% (inactive) | 15.9% (inactive) | 67.3% (inactive) | 106% (inactive) | 21.7% (inactive) | -28.6% (active) | -83.9% (active) | 64.1% (inactive) | 38.9% (inactive) | 0.7% (active) | -5% (active) | -40% (active) | 18.6% (inactive) | 20.3% (inactive) | 13.1% (inactive) | 27.1% (inactive) | 106% (inactive) | 11.2% (inactive) | 58.2% (inactive) | 16.4% (inactive)
